Laboratory results from PubChem BioAssay.

Biological target: Fibroblast growth factor 10 (Homo sapiens) (UniProt O15520)
Experiment: FGF10 binders on small-molecule microarrays, primary screen, biochemical, small-molecule microarray, 635 nm fluorescence (AID 1102)
Settings: FGF10 binding, fluorescence 635 nm, higher = more signal

Fibroblast growth factor 10 (Homo sapiens), sequence (O15520 whole entry, looked up): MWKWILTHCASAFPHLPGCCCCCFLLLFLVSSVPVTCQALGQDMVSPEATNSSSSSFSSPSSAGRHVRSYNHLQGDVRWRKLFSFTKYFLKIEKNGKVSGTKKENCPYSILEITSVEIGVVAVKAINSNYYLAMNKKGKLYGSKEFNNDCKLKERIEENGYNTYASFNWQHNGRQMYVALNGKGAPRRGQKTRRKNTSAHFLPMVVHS

| SMILES | composite z-score |
| --- | --- |
| O=C1C[C@@H](O)[C@@H](O)[C@@H]2[C@@H]3C(=O)N(c4ccc(F)cc4F)C(=O)[C@@H]3CC[C@H]12 | 0.514 |
| Cc1cc(C)c(-c2cc([C@H](C)ON=C[C@@H](C)[C@H](OCc3ccccc3)C(C)C)on2)c(C)c1 | 0.149 |
| CCN1C(=O)[C@H]2[C@H]3[C@H](O)[C@H](O)CC(=NOCC=C(C)CCC=C(C)C)[C@@H]3CC[C@H]2C1=O | 1.21 |
| CC(CCC(=O)OC[C@H]1O[C@H](C#Cc2ccccc2)C=C[C@@H]1Oc1ccc(C)cc1)=NOC[C@@H](C)[C@H](OCc1ccccc1)C(C)C | -0.434 |
| CCOC(=O)CCN1C(=O)[C@H]2[C@H]3[C@H](O)[C@H](O)CC(=NO[C@@H]4O[C@H](CO)[C@@H](O)[C@H](O)[C@H]4O)[C@H]3CC[C@H]2C1=O | 0.655 |
| CC1(C)O[C@H]2OC([C@H](O)CON3C(=O)c4ccccc4C3=O)[C@H](O)[C@H]2O1 (stereo not given in full) | 0.0612 |
| CC(CCN1CCc2nc(-c3ccccc3)c(-c3ccccc3)cc2C1)=NO[C@H](C)c1cn([C@H](CO)Cc2ccccc2)nn1 | -0.356 |
| CON=C(C)CCN1CCCc2nc(C)c(C)cc21 | 0.423 |
| CC(=O)OC[C@H]1O[C@@H](ON=C(C)CCC(=O)OC[C@H]2O[C@H](C#Cc3ccccc3)C=C[C@@H]2Oc2ccc(C)cc2)[C@H](OC(C)=O)[C@@H](OC(C)=O)[C@@H]1OC(C)=O | 0.782 |
| CCN1C(=O)[C@H]2[C@H]3[C@H](O)[C@H](O)CC(=NO[C@H](C)c4cn([C@H](CO)Cc5ccccc5)nn4)[C@@H]3CC[C@H]2C1=O | 0.869 |
| CC(=O)OC[C@H]1O[C@@H](ON=C(C)C)[C@H](OC(C)=O)[C@@H](OC(C)=O)[C@@H]1OC(C)=O | -0.527 |
| CC(C)CON=C1C[C@@H](O)[C@@H](O)[C@@H]2[C@@H]3C(=O)N(c4ccc(F)cc4F)C(=O)[C@@H]3CC[C@@H]12 | 0.585 |
| C=C(C)C(=O)OC[C@H]1CN2[C@@H](CC[C@@H](C)[C@@H]2c2ccc(Br)cc2)C(=O)O1 | 0.261 |
| CC(CCN1CCCc2nc(C)c(C)cc21)=NOC[C@@H](O)COCc1ccco1 | 1.56 |
| O=C1C=C[C@@H](O)[C@@H]2[C@@H]3C(=O)N(Cc4ccc5c(c4)OCO5)C(=O)[C@@H]3CC[C@@H]12 | 0.515 |
| CC(C)(C)N1C(=O)[C@H]2[C@H]3[C@H](O)[C@H](O)CC(=NOC[C@@H](O)COCc4ccco4)[C@@H]3CC[C@H]2C1=O | 0.249 |
| C=CC[C@@H]1C=CC(ON=C(C)C)[C@@H](CO)O1 (stereo not given in full) | -0.766 |
| CCC1=NOC(CCC2CC(OC(=O)NCc3cccc4c3OCO4)CC3(CCCC(COC(=O)NCCc4ccc(Cl)cc4)O3)O2)C1 (stereo not given) | 1.41 |
| C#CCCCON=C1C[C@@H](O)[C@@H](O)[C@@H]2[C@@H]3C(=O)N(C4CCCCC4)C(=O)[C@@H]3CC[C@@H]12 | 0.743 |
| CC(=O)OC[C@H]1O[C@H](CC=NOC[C@@H](O)COCc2ccco2)C=C[C@@H]1OC(C)=O | 0.397 |
| CC(C)=NOC(C)CN1CCCc2nc(C)c(C)cc21 (stereo not given) | 0.809 |
| CCOC(=O)[C@H](Cc1ccccc1)NC(=O)CCC1CC(OC(=O)NCc2cccc3ccccc23)CC2(CCCC(COC(=O)NCC3CCCCC3)O2)O1 (stereo not given in full) | 0.781 |
| O=C1C[C@H](c2ccccc2)[C@H](c2ccc(Br)cc2)O1 | 0.193 |
| COC(=O)[C@H](C)NC(=O)CCC1CC(OC(=O)NCCc2ccc(F)cc2)CC2(CCCC(COC(=O)NCC3CCCCC3)O2)O1 (stereo not given in full) | 0.938 |
| CN1CCc2nc(-c3ccccc3)c(-c3ccccc3)cc2C1 | 0.486 |
| CC#CCOCCC=C1c2ccccc2[C@@H](OC)[C@@H]1C | 0.593 |
| C#CCCCON=C1C[C@@H](O)[C@@H](O)[C@@H]2[C@@H]3C(=O)N(C[C@@H]4CCCO4)C(=O)[C@@H]3CC[C@H]12 | 0.331 |
| O=C1[C@H]2[C@H]3[C@H](O)[C@H](O)CC(=NO[C@@H]4O[C@H](CO)[C@@H](O)[C@H](O)[C@H]4O)[C@H]3CC[C@H]2C(=O)N1c1ccc(F)cc1F | -0.0077 |
| CCCNC(=O)OC[C@H]1O[C@H](CCON=C2C[C@@H](O)[C@@H](O)[C@@H]3[C@@H]4C(=O)N(CC)C(=O)[C@@H]4CC[C@@H]23)C=C[C@@H]1Oc1ccc(OC)cc1 | 0.55 |
| CC(C)=CCCC(C)=CCON=C1C[C@@H](O)[C@@H](O)[C@@H]2[C@@H]3C(=O)N(c4cccc(Oc5ccccc5)c4)C(=O)[C@@H]3CC[C@H]12 | 0.411 |
